Source: PubChem BioAssay (NCATS)
Records with an inconclusive call do not appear. Entries that show only a call come without a potency. Unmarked numbers belong to inactive results. Activity calls are given as the source filed them. Calls follow the shape of the dose curve; as a rule, active = well fitted inhibition curve with a large enough effect; inconclusive = small, poorly fitted or top-dose-only effect; inactive = flat fitted curve, though single readings scatter.

Molecular target: Phospholipid hydroperoxide glutathione peroxidase GPX4 (Homo sapiens) (UniProt P36969)
Sequence (P36969 whole entry, looked up): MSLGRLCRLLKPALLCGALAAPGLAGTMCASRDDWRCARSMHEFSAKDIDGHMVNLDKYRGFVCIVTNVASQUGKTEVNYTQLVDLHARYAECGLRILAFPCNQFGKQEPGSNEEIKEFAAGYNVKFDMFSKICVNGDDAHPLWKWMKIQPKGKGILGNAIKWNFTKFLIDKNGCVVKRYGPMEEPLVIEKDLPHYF
Assay: Primary qHTS Assay for Inhibitors of Recombinant Selenoprotein Glutathione Peroxidase 4 (GPX4) (AID 1845192); also: nearly all actives have a fitted effect of over 65% in size
Conditions: recombinant GPX4, GR-coupled NADPH fluorescence, 15 min; series mostly up to 50 µM; activity change, negative = inhibition: at the top concentration
Method in brief: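 qHTS, GR-coupled: GPX4 200 nM + cpd 30 min RT → GSH 1 mM, NADPH 0.5 mM, GR 100 nM → CHP 0.5 mM start; fluor 340/450 at t0 and t15 min; no-enzyme wells as control.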

Structure (SMILES)	Potency	outcome	activity change, negative = inhibition [%]
CCc1cc(C(N)=S)ccn1	inactive	–	–
CCN(CC)CCn1c(=O)c(Cc2ccc(OC)cc2)nc2ccccc21	inactive	–	–
CN(CCOc1ccc(CC2SC(=O)NC2=O)cc1)c1ccccn1 (stereo unspecified)	–	inactive	–
CC[C@H](C)C(=O)O[C@H]1C[C@@H](C)C=C2C=C[C@H](C)[C@H](CC[C@@H]3C[C@@H](O)CC(=O)O3)[C@H]21	inactive	–	–
O=C(NCC1CN(c2ccc(N3CCOCC3=O)cc2)C(=O)O1)c1ccc(Cl)s1 (stereo unspecified)	inactive	–	–
CNC1CCCN(c2c(F)cc3c(=O)c(C(=O)O)cn(C4CC4)c3c2OC)C1 (stereo unspecified)	inactive	–	–
CCCN[C@H]1CCc2nc(N)sc2C1	inactive	–	–
CC1=NN(c2ccccc2)C(=O)C1	inactive	–	–
Cc1nnc(NS(=O)(=O)c2ccc(N)cc2)s1	inactive	–	–
O[C@@H](CNC[C@H](O)[C@H]1CCc2cc(F)ccc2O1)[C@@H]1CCc2cc(F)ccc2O1	–	–	-27.3
CC1=CC(=O)c2ccccc2C1=O	–	inactive	–
COCCCOc1cc(C[C@@H](C[C@H](N)[C@@H](O)C[C@H](C(=O)NCC(C)(C)C(N)=O)C(C)C)C(C)C)ccc1OC	inactive	–	–
NC(=O)N1c2ccccc2CC(=O)c2ccccc21	–	–	-6.92
CN1CCCC(n2nc(Cc3ccc(Cl)cc3)c3ccccc3c2=O)CC1 (stereo unspecified)	–	–	2.17
Nc1nc(F)nc2c1ncn2[C@@H]1O[C@H](CO)[C@@H](O)[C@@H]1O	inactive	–	–
CC(C(=O)O)c1ccc2c(c1)CC(=O)c1ccccc1S2 (stereo unspecified)	inactive	–	–
COc1ccc2c(c1)c(CC(=O)OCC(=O)O)c(C)n2C(=O)c1ccc(Cl)cc1	–	–	3.74
CCCCS(=N)(=O)CCC(N)C(=O)O (stereo unspecified)	inactive	–	–

Structure (SMILES)	Potency	outcome	activity change, negative = inhibition [%]
CCn1cc(C(=O)O)c(=O)c2cc(F)c(N3CCN(C)CC3)cc21	–	–	-19.2
CC(C)(C)NC(=O)[C@H]1CC[C@H]2[C@@H]3CC[C@H]4NC(=O)C=C[C@]4(C)[C@H]3CC[C@]12C	inactive	–	–
CCOCC(O)COc1ccc(NC(=O)CC[S+](C)C)cc1 (stereo unspecified)	inactive	–	–
Cc1noc(NS(=O)(=O)c2ccc(N)cc2)c1C	–	–	-10.1
O=c1oc2c(O)c(O)cc3c(=O)oc4c(O)c(O)cc1c4c23	inactive	–	–
CN1CCN(c2c(F)cc3c(=O)c(C(=O)O)cn(CCF)c3c2F)CC1	–	–	-14.2
Cc1onc(-c2ccccc2Cl)c1C(=O)N[C@@H]1C(=O)N2[C@@H]1SC(C)(C)[C@@H]2C(=O)O	inactive	–	–
CCOC(=O)[C@H](CCc1ccccc1)N[C@H]1CS[C@H](c2cccs2)CN(CC(=O)O)C1=O	inactive	–	–
CCCCc1oc2ccc(NS(C)(=O)=O)cc2c1C(=O)c1ccc(OCCCN(CCCC)CCCC)cc1	inactive	–	–
C#CCN[C@@H]1CCc2ccccc21	inactive	–	–
CC1(C)[C@H](C(=O)O)N2C(=O)C[C@H]2S1(=O)=O	inactive	–	–
CCCCCCNC(=O)n1cc(F)c(=O)[nH]c1=O	inactive	–	–
CCOC(=O)c1ccc(C#Cc2ccc3c(c2)C(C)(C)CCS3)nc1	–	inactive	–
COc1ncnc(NS(=O)(=O)c2ccc(N)cc2)c1OC	inactive	–	–
CNC(=O)c1cc(Oc2ccc(NC(=O)Nc3ccc(Cl)c(C(F)(F)F)c3)cc2)ccn1	inactive	–	–
CC1CC2C3CCC4=CC(=O)C=C[C@]4(C)[C@@]3(F)[C@@H](O)C[C@]2(C)[C@@]1(O)C(=O)CO (stereo partly specified)	–	–	1.9
CC(C)OC(=O)C(C(=O)OC(C)C)=C1SC=CS1	inactive	–	–
CCOC(=O)[C@H](CCc1ccccc1)N[C@H]1CCc2ccccc2N(CC(=O)O)C1=O	inactive	–	–
